# Experimental data: PubChem BioAssay (NCATS)
# Inconclusive results are not listed. Unmarked numbers belong to inactive results. The source made the active and inactive calls. Calls come from the whole dose curve; as a rule, active = well fitted cell-killing curve with a large enough effect; inconclusive = small, poorly fitted or top-dose-only effect, or effect the other way; inactive = no such curve, though single readings can be large or run the other way. Non-standard residues stand in square brackets, D forms with d. Residues, ends and D or L forms follow the SMILES beside them. *: point of attachment. Sta = CC(C)C[C@H](N)[C@@H](O)CC(=O)O; Isovaleryl = CC(C)CC(=O)*
# Test: Quantitative High-Throughput drug screen in 47 multiple myeloma cell lines against the NCATS MIPE library collection: JIM1_ECACC cell viability assay (AID 1918964)
# Conditions: JIM1 myeloma viability, CellTiter-Glo ATP luminescence, 48 h; series mostly up to 45.8 µM; viability (% of DMSO): at the top concentration
# Procedure, shortened: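 Inhibition of cell viability is measured here. Each line was plated at 500 cells per well, treated with MIPE 4.0 drugs, kept 48 hours at 37C, then assayed for ATP content by CellTiter-Glo luminescence.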
# Potency is the fitted concentration of half-maximal effect.
SMILES,Potency,viability (% of DMSO) [%]
CCN(CC)CCOc1ccc(Nc2ncc3cc(-c4c(Cl)cccc4Cl)c(=O)n(C)c3n2)cc1,0.0833 µM (active),–
Nc1cc(C(Cl)=C(Cl)Cl)c(S(N)(=O)=O)cc1S(N)(=O)=O,–,96.1
Oc1ccc2ccccc2c1SSc1c(O)ccc2ccccc12,14.8 µM (active),–
CC(C)CC(=O)N[C@H](C(=O)N[C@H](C(=O)N[C@@H](CC(C)C)[C@@H](O)CC(=O)N[C@@H](C)C(=O)N[C@@H](CC(C)C)[C@@H](O)CC(=O)O)C(C)C)C(C)C (Isovaleryl-VV[Sta]A[Sta]-OH),–,93.1
N=C(N=C(N)N)N1CCOCC1,–,136
C[C@H](Cn1cnc2c(N)ncnc21)OCP(=O)(O)O,–,130
CC[C@]1(O)C[C@H]2CN(CCc3c([nH]c4ccccc34)[C@@](C(=O)OC)(c3cc4c(cc3OC)N(C=O)[C@H]3[C@@](O)(C(=O)OC)[C@H](OC(C)=O)[C@]5(CC)C=CCN6CC[C@]43[C@@H]65)C2)C1,0.0209 µM (active),–
Cc1cc(O)c2c(c1)C(=O)c1cc(O)cc(O)c1C2=O,–,128
O=C(NCC1CCCCN1)c1cc(OCC(F)(F)F)ccc1OCC(F)(F)F (centres undefined),1.87 µM (active),–
Nc1ccn([C@@H]2O[C@H](CO)[C@@H](O)C2O)c(=O)n1 (some centres undefined),4.18 µM (active),–
COC(=O)C1=C(C)NC(C)=C(C(=O)OC(C)C)C1c1cccc2nonc12 (centres undefined),–,67.5
Cc1cc(C2CCCCC2)n(O)c(=O)c1,3.32 µM (active),–
N=C(N)c1ccc2cc(OC(=O)c3ccc(N=C(N)N)cc3)ccc2c1,–,60.1
COc1cc2c(cc1OC)C1CC(=O)C(CC(C)C)CN1CC2 (centres undefined),–,124
